Screening results from PubChem BioAssay.
Nrf2 inh: blocks Nrf2 signaling. Potency, µM (top dose mostly 46 µM), for the others: at the highest dose activity change, negative = inhibition, most hits filed as inhibitors. 360,000 tested, 2.1% active. A549 ARE-Fluc reporter, luciferase luminescence, 18-24 h. AID 504444; note: % is set by controls: 0 for no effect and ±100 for the full control effect; nearly all actives have a fitted effect of over 60% in size
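Quantitative HTS in A549 cells stably bearing an antioxidant response element-firefly luciferase construct. Inhibition of Nrf2-driven transcription was scored by luminescence after 18-24 h of compound exposure at 37 °C.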
A549 tox: kills or reduces viability of A549 cells in Nrf2 counter-screen | AID 504648 | A549 ARE-Fluc cells, CellTiter-Fluor viability, 18-24 h | Potency, µM (highest dose often 46 µM), for the others: at the top dose activity change, negative = cytotoxicity, usual class: inhibitors | 390,000 tested, 0.16% active; note: % is set by controls: 0 for no effect and ±100 for the full control effect
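A549 ARE_Fluc cells in 5% FBS OPTI-MEM were exposed to compounds in concentration-response for 18-24 h at 37 deg C. Viability was read by CellTiter-Fluor fluorescence (Ex 405/Em 525) after 30 min, before the luciferase read.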
Mito fusion yeast: blocks mitochondrial division or promotes mitochondrial fusion. S. cerevisiae fusion-defective mutant growth rescue, CellTiterGlo 48 h. Potency, µM (titrated, usually from 46.1 µM), inactives show at the top dose growth rescue (activation), actives largely listed as activators. 320,000 tested, 0.23% active; note: % of control where 0% means no effect; nearly all actives have a fitted effect of over 45% in size
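Growth-rescue viability read-out: after 48 h at the non-permissive 37C in glycerol/ethanol YPEG, yeast mitochondrial fusion mutants are measured by CellTiterGlo luminescence; compounds (23 nl pinned per well) restoring growth score as division inhibitors or fusion activators.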
mIDH1 inhibitor: inhibitors of human mutant IDH1 R132H | IDH1-R132H enzyme, NADPH consumption, diaphorase/resazurin fluorescence | AID 602179 | O75874 | 390,000 tested, 0.093% active | Potency, µM (top dose mostly 76.6 µM), for the others: at the top dose activity change, negative = inhibition, usual class: inhibitors; note: % is set by controls: 0 for no effect and ±100 for the full control effect; nearly all actives have a fitted effect of over 65% in size
Target sequence (O75874 whole entry R132H, stated change not applied): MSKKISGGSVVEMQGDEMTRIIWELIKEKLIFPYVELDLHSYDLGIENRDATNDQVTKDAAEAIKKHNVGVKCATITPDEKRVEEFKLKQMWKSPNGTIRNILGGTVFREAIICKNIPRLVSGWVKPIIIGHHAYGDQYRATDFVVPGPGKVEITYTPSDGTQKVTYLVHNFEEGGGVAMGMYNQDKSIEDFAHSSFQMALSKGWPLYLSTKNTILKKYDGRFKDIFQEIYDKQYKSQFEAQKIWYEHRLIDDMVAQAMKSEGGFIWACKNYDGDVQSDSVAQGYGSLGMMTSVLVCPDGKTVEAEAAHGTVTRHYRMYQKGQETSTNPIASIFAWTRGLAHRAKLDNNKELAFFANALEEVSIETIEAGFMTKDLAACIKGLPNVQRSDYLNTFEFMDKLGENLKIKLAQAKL
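IDH1-R132H (0.5 ug/mL dispensed) in pH 7.5 Tris buffer was preincubated 30 min with compound, then given a substrate mix of 0.016 mM NADPH and 2 mM alpha-KG for 80 min at room temperature; remaining NADPH was read by diaphorase/resazurin fluorescence.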
rTrxR1 inhibitor: rat TrxR1 inhibition. Potency, µM (highest dose often 114 µM), for the others: at the highest dose activity change, negative = inhibition, hits mostly inhibitors. AID 588453. 390,000 tested, 1% active. recombinant rTrxR1, NADPH fluorescence consumption, selenite substrate; note: % is set by controls: 0 for no effect and ±100 for the full control effect; nearly all actives have a fitted effect of over 65% in size
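Rat TrxR1 (90 nM in the dispensed reagent) was pre-reduced with 400 uM NADPH for 5 min at room temperature, then incubated with compound for 15 min. After 400 uM selenite was added, NADPH fluorescence (Ex 340/Em 450 nm) was followed for 8 min.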
TrxR1 substrate: substrates of rat thioredoxin reductase 1. O89049. purified TrxR1 substrate turnover, NADPH consumption readout. Potency, µM (top dose mostly 114 µM), without a hit: at the highest dose activity change, negative = substrate turnover. 390,000 tested, 0.01% active. AID 588456; note: % is set by controls: 0 for no effect and ±100 for the full control effect; nearly all actives have a fitted effect of over 50% in size
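Rat TrxR1, dispensed at 90 nM, was prereduced with 400 uM NADPH (final) for 5 min at ~22 deg C, then incubated with compound 15 min before 400 uM selenite. A first-read NADPH fluorescence drop versus no-compound background flagged substrates.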
* marks the source's active call; other numbers are inactive results; ! = not confirmed by another sample; [ ] = another dose, or the depositor's remark. Most compounds without a hit are left out; they make up all but 3.1% or so of the library. Calls come from the whole dose curve; as a rule, active = well fitted curve in the direction sought with a large enough effect; inconclusive = small, poorly fitted or top-dose-only effect, or another doubt; inactive = no such curve, though single readings can be large; an effect the other way counts as inactive or inconclusive. Potency is the fitted concentration of half-maximal effect.

What do the screens show for `CCNc1nc2c(c(=O)n(C)c(=O)n2C)n1Cc1ccc(Cl)cc1`?
Nrf2 inh: 9.2µM*; A549 tox: -5%; Mito fusion yeast: -2%; mIDH1 inhibitor: 6%; rTrxR1 inhibitor: 10%; TrxR1 substrate: 4%

How did Cc1cn([C@@H](CCCCNC(=O)OC(C)(C)C)C(=O)NCCCCCCCCCCC(=O)N2CCN(C(=O)OC(C)(C)C)CC2)nn1 do in these assays?
Nrf2 inh: 10µM*; A549 tox: 16µM*; Mito fusion yeast: -9%; mIDH1 inhibitor: 10%; rTrxR1 inhibitor: 1%[57.1 µM]; TrxR1 substrate: 0%[57.1 µM]

Results for CCN(CC)c1nc(C#N)nc(N2CCOCC2)n1 ?
Nrf2 inh: 23µM*; A549 tox: -3%; rTrxR1 inhibitor: 10%; TrxR1 substrate: -1%

What do the screens show for `CCOC(=O)N(C(=O)c1ccccc1)c1ccccc1`?
rTrxR1 inhibitor: 10%; TrxR1 substrate: 1%

Results for CC(C)(C)OC(=O)NCC(=O)NNC(=O)c1cc2ccccc2[nH]1 ?
Nrf2 inh: 4%; A549 tox: 2%

What do the screens show for `Cc1[nH]c2ccccc2c1/C=C/c1c(C)[nH]c2ccccc12`?
rTrxR1 inhibitor: -7%; TrxR1 substrate: -3%

What do the screens show for `Cc1cc(C)c(S(=O)(=O)N2CCN(S(=O)(=O)N3CCCCCC3)CC2)c(C)c1`?
Nrf2 inh: 25%; A549 tox: 3%; Mito fusion yeast: -2%; mIDH1 inhibitor: 6%; rTrxR1 inhibitor: 6%[57.1 µM]; TrxR1 substrate: 5%[57.1 µM]

How did NC(=S)NN=Cc1nccc2ccccc12 do in these assays?
Nrf2 inh: inconclusive; A549 tox: inconclusive; mIDH1 inhibitor: 6%; rTrxR1 inhibitor: -22%[57.1 µM]; TrxR1 substrate: 2%[57.1 µM]

Results for NS(=O)(=O)c1ccc(N/N=C2/CCCCC2C2CCCCC2)c([N+](=O)[O-])c1 (stereo not drawn) ?
Nrf2 inh: 21µM*; A549 tox: inconclusive; Mito fusion yeast: -24%; mIDH1 inhibitor: -16%; rTrxR1 inhibitor: -10%; TrxR1 substrate: -10%

Results for C/C=C1\COC(C(=O)NCCOCCO)(C(F)(F)F)C=C1C=C1CCCCC1 (stereo not drawn) ?
Nrf2 inh: 7%; A549 tox: 0%; rTrxR1 inhibitor: 1.6µM*; TrxR1 substrate: 5%

Results for Cc1cc2c(s1)c1cnn(Cc3c(F)cccc3C(F)(F)F)c(=O)c1n2C ?
Nrf2 inh: 15%; A549 tox: 3%

How did COc1ccc(Br)cc1CN(C)CC(=O)Nc1c(Cl)ccc(C)c1Cl do in these assays?
Nrf2 inh: 18µM*; A549 tox: inconclusive; Mito fusion yeast: inconclusive; mIDH1 inhibitor: -4%; rTrxR1 inhibitor: -9%[57.1 µM]; TrxR1 substrate: -5%[57.1 µM]

Results for CC[C@]12c3[nH]c4ccc(Cl)cc4c3CCN1C(=O)[C@@H](CC(=O)NCC13CC4CC(CC(C4)C1)C3)C[C@@H]2C(=O)N1CCN(C(=O)C2CC2)CC1 ?
Nrf2 inh: 23µM*; A549 tox: -29%; mIDH1 inhibitor: -18%; rTrxR1 inhibitor: 22%; TrxR1 substrate: -9%

What do the screens show for `C=C1CN(CC(=O)OC)S(=O)(=O)c2ccccc21`?
Nrf2 inh: 7%; A549 tox: 1%; Mito fusion yeast: -19%; mIDH1 inhibitor: 1%[38.3 µM]; rTrxR1 inhibitor: inconclusive; TrxR1 substrate: 6%[57.1 µM]

What do the screens show for `COc1ccc(CNC(=O)C2=C(C)C(=O)OC23CCN(C(C)=O)CC3)cc1`?
Nrf2 inh: inconclusive; A549 tox: inconclusive; mIDH1 inhibitor: 10%; rTrxR1 inhibitor: -2%; TrxR1 substrate: 0%

What do the screens show for `CN(C)C(=O)COC(=O)c1ccccc1OCC(=O)Nc1ccc(Br)cc1`?
rTrxR1 inhibitor: 8%; TrxR1 substrate: 0%

How did COC(=O)CSC1=C(C#N)C(=O)NC(c2ccccc2)S1 (stereo not drawn) do in these assays?
Nrf2 inh: -2%; A549 tox: -2%; Mito fusion yeast: 1%; mIDH1 inhibitor: 21%; rTrxR1 inhibitor: 28µM*; TrxR1 substrate: -24%

How did COc1ccc2c(c1)sc1nc(-c3ccccc3)cn12 do in these assays?
Nrf2 inh: 18µM*; A549 tox: -6%; Mito fusion yeast: 12%; mIDH1 inhibitor: 18%; rTrxR1 inhibitor: 0%; TrxR1 substrate: -7%

What do the screens show for `CCC(=O)Nc1ccc(S(=O)(=O)N2CCc3ccccc32)cc1`?
Nrf2 inh: 2%; A549 tox: inconclusive; Mito fusion yeast: 6%; mIDH1 inhibitor: 5%; rTrxR1 inhibitor: 19%; TrxR1 substrate: 0%

How did CN1CCc2c(OCC(=O)N3N=C(c4cccs4)CC3c3ccc(F)cc3)cccc2C1=O (stereo not drawn) do in these assays?
Nrf2 inh: inconclusive; A549 tox: -6%; Mito fusion yeast: inconclusive; mIDH1 inhibitor: 0%; rTrxR1 inhibitor: 14µM*; TrxR1 substrate: 11%

Results for COc1ccc(C(C)=O)cc1COC(=O)c1ccc(C)c(S(=O)(=O)N2CCOCC2)c1 ?
Nrf2 inh: 4%; A549 tox: -2%; Mito fusion yeast: 6%; mIDH1 inhibitor: 3%; rTrxR1 inhibitor: 35µM*; TrxR1 substrate: -2%

Results for CC(=O)c1ccc(NC(=O)Cn2c(=O)cc(C)c3c(C)nn(-c4cccc(F)c4)c32)cc1 ?
Nrf2 inh: inconclusive; A549 tox: 0%; mIDH1 inhibitor: 16%; rTrxR1 inhibitor: 8%[57.1 µM]; TrxR1 substrate: 1%[57.1 µM]

What do the screens show for `CCOC(=O)c1ccc(-n2c(CN3CCC(O)CC3)nc3ccc([N+](=O)[O-])cc3c2=O)cc1`?
Nrf2 inh: 28%; A549 tox: 7%; Mito fusion yeast: -1%; mIDH1 inhibitor: 4%; rTrxR1 inhibitor: 50µM*; TrxR1 substrate: -10%

Results for Cc1sc2ncnc(Sc3ccccc3C(=O)Nc3ccc(C#N)cc3)c2c1C ?
Nrf2 inh: 8%; A549 tox: 5%; Mito fusion yeast: 13µM*; mIDH1 inhibitor: 3%; rTrxR1 inhibitor: -9%; TrxR1 substrate: -7%

What do the screens show for `Cc1c(NC(=O)c2ccc(OC(C)C)cc2)cccc1-c1nc2ncccc2o1`?
Nrf2 inh: inconclusive; A549 tox: 10%; mIDH1 inhibitor: -15%; rTrxR1 inhibitor: 12%; TrxR1 substrate: 7%
